Legend:
Test in all cases: log2 ratio of Biotin-Ahx-Ub-VS probe labelling (fragment/DMSO); higher = less target engagement (more negative = stronger competition), active = hit call of the paper (q ≤ 0.05, log2 ratio ≤ -1)
Details in all cases: compound concentration: 200 uM; treatment time: 3 h
USP42 = molecular target: T1, USP42 (UniProt Q9H9J4)
T1 sequence (whole entry): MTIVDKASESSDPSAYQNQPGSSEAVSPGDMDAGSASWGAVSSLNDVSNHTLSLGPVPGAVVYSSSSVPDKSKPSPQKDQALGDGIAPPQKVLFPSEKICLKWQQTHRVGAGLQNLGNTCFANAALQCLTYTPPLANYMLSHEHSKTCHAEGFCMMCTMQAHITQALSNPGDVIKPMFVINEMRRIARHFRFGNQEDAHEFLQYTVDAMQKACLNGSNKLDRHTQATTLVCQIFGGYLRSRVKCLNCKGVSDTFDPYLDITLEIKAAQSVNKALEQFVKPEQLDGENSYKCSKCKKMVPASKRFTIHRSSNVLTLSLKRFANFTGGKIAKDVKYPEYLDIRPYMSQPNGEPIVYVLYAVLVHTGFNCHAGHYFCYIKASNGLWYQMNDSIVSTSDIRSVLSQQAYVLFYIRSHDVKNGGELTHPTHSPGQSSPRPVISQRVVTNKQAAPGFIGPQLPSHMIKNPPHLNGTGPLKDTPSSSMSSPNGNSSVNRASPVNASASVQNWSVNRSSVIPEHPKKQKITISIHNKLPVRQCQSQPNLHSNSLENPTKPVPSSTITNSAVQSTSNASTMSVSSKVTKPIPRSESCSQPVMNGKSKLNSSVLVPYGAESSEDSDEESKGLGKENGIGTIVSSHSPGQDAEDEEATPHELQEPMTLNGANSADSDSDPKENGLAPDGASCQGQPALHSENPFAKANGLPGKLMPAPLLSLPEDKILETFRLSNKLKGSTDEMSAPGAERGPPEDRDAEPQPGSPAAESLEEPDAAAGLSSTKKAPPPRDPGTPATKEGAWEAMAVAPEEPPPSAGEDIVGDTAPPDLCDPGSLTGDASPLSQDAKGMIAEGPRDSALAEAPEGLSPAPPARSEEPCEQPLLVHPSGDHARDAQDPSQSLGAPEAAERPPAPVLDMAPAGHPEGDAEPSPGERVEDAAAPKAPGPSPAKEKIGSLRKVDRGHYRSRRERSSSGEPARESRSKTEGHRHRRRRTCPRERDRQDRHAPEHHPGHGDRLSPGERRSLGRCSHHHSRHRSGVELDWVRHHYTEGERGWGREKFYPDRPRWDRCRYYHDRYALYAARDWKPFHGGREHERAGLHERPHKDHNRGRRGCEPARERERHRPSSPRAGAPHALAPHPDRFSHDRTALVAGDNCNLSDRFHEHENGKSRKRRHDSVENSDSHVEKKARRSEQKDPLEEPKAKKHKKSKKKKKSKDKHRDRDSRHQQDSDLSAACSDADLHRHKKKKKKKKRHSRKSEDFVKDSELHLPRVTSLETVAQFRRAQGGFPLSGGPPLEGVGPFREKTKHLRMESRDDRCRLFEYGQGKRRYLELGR
In short: (§1)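 HEK293T lysate (495 µg per sample, in Tris/CHAPS/IGEPAL buffer with protease inhibitors) was treated in triplicate with fragment at 200 µM or with DMSO for 3 h. It was then treated with Biotin-Ahx-Ub-VS (0.5 µM final) for 1 h. Labelled DUBs were NeutrAvidin-enriched, digested with LysC and trypsin, and run by diaPASEF LC-MS/MS. Spectronaut label-free quantities were global-median-normalised. Values are average log2 ratios fragment/DMSO by unpaired t-test, using proteins with ≥2 unique peptides.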

USP46 = USP46 (UniProt P62068)
In short: as §1

USP47 = molecular target: T2, USP47 (UniProt Q96K76)
T2 sequence (whole entry): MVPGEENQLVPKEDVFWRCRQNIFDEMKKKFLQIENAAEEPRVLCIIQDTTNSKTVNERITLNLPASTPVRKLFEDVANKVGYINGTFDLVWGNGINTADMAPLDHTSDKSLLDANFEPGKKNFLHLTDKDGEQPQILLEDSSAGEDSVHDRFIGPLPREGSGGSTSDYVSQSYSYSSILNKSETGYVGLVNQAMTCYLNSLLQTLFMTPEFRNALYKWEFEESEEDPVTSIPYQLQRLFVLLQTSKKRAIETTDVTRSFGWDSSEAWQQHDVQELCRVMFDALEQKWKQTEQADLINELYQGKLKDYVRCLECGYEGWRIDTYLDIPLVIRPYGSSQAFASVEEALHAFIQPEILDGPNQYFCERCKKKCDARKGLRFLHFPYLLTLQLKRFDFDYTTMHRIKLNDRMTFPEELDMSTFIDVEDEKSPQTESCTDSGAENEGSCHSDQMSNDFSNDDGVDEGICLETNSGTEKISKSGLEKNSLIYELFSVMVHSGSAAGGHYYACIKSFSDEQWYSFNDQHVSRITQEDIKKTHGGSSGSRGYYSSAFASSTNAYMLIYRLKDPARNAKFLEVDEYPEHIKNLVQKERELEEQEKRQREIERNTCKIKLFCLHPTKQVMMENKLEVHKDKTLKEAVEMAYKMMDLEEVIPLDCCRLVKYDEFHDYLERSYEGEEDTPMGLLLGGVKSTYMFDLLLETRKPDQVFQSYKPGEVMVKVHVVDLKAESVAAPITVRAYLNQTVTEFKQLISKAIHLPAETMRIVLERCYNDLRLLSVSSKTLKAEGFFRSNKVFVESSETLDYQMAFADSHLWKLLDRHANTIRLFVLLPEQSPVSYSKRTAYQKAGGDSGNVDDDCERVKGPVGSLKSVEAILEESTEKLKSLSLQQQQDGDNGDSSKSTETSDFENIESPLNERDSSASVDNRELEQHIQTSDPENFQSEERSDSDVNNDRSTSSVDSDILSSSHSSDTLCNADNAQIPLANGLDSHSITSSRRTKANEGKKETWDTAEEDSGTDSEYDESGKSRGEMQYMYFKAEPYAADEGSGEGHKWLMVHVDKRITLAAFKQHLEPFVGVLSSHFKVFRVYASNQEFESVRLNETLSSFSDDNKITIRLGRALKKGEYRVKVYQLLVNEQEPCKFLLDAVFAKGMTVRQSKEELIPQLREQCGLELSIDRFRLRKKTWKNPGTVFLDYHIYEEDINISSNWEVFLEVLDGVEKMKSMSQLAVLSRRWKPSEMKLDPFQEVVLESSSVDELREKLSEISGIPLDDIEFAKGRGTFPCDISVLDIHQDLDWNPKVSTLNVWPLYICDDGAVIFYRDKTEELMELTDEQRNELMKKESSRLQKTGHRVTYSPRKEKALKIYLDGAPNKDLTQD
In short: as §1

USP48 = molecular target: T3, USP48 (UniProt Q86UV5)
T3 sequence (whole entry): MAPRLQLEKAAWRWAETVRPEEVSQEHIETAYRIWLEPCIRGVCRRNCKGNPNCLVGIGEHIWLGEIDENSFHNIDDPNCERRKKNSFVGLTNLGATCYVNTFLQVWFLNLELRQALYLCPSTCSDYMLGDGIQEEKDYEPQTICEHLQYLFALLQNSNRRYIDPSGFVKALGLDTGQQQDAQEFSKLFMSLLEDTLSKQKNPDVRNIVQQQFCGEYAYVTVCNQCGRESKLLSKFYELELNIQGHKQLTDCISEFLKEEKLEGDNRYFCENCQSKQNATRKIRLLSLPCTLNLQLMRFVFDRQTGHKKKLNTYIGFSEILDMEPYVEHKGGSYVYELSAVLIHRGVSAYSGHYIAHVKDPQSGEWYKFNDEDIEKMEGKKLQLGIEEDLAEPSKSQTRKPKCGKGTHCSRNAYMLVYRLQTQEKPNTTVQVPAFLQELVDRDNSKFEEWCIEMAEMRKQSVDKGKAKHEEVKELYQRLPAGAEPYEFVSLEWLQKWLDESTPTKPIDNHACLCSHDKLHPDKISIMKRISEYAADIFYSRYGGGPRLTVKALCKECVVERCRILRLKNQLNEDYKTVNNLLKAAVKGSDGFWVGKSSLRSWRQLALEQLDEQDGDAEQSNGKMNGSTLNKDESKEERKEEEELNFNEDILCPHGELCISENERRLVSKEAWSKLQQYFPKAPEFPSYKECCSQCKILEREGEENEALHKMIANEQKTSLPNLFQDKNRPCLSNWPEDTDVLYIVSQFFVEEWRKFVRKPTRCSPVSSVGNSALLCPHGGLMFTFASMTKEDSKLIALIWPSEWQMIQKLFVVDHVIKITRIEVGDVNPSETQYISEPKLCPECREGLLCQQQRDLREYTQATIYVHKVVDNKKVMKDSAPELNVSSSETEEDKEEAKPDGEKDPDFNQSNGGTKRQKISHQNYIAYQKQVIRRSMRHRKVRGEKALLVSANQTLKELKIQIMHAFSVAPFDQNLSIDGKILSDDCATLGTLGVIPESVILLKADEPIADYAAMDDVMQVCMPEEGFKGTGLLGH
In short: as §1

USP5 = molecular target: T4, USP5 (UniProt P45974)
T4 sequence (whole entry): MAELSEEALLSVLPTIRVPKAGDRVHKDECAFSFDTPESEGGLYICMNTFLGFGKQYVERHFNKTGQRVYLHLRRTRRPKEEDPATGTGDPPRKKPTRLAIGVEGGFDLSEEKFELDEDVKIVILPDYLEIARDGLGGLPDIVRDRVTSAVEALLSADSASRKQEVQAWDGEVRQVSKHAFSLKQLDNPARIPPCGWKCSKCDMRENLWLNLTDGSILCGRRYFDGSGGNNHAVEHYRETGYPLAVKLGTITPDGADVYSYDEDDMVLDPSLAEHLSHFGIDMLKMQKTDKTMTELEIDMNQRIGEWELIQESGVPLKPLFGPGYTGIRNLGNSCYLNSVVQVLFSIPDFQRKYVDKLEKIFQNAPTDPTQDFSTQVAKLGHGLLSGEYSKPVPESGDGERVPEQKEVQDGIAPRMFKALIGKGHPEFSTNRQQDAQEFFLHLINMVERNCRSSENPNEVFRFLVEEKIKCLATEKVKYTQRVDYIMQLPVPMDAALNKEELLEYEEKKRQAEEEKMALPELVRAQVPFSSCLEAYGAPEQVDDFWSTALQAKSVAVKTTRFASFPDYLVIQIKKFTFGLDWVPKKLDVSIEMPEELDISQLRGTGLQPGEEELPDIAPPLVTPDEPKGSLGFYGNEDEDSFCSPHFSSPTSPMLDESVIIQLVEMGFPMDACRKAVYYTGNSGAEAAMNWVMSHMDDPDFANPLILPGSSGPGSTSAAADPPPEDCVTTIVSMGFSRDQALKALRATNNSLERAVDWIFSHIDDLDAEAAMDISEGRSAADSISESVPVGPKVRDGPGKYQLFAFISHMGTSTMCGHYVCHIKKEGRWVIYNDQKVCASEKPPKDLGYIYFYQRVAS
In short: as §1

USP54 = USP54 (UniProt Q70EL1)
In short: as §1

USP7 = USP7 (UniProt Q93009)
In short: as §1

USP8 = molecular target: T5, USP8 (UniProt P40818)
T5 sequence (whole entry): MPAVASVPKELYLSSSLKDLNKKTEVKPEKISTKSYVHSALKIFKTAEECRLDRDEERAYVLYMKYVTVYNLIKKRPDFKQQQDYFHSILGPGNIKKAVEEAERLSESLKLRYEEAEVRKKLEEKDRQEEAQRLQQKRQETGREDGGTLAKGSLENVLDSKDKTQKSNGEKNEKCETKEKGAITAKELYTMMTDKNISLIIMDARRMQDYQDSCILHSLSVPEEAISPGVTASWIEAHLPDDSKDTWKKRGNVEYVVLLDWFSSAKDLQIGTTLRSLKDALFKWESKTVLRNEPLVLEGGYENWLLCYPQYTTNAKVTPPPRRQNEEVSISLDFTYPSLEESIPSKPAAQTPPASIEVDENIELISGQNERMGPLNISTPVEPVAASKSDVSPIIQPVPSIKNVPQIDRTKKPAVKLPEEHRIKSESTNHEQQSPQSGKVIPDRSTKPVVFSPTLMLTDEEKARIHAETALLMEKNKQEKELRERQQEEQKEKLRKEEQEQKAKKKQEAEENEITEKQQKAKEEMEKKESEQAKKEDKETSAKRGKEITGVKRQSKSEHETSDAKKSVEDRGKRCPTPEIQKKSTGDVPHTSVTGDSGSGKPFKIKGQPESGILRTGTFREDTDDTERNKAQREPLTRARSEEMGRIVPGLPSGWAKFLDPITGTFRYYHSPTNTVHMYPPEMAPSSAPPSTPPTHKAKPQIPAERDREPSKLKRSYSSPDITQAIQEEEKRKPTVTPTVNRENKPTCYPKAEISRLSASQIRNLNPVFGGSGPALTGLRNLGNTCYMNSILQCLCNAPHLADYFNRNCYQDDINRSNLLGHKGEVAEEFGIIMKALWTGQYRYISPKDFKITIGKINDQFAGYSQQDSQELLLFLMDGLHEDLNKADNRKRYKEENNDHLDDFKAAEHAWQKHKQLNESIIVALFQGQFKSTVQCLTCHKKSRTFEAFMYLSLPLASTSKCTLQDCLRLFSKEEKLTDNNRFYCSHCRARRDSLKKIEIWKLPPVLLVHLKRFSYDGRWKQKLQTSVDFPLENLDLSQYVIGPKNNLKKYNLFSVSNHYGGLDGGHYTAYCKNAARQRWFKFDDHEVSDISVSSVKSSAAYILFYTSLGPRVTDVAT
In short: as §1

Measured: log2 ratio of Biotin-Ahx-Ub-VS probe labelling

USP54, sequence (Q70EL1 whole entry): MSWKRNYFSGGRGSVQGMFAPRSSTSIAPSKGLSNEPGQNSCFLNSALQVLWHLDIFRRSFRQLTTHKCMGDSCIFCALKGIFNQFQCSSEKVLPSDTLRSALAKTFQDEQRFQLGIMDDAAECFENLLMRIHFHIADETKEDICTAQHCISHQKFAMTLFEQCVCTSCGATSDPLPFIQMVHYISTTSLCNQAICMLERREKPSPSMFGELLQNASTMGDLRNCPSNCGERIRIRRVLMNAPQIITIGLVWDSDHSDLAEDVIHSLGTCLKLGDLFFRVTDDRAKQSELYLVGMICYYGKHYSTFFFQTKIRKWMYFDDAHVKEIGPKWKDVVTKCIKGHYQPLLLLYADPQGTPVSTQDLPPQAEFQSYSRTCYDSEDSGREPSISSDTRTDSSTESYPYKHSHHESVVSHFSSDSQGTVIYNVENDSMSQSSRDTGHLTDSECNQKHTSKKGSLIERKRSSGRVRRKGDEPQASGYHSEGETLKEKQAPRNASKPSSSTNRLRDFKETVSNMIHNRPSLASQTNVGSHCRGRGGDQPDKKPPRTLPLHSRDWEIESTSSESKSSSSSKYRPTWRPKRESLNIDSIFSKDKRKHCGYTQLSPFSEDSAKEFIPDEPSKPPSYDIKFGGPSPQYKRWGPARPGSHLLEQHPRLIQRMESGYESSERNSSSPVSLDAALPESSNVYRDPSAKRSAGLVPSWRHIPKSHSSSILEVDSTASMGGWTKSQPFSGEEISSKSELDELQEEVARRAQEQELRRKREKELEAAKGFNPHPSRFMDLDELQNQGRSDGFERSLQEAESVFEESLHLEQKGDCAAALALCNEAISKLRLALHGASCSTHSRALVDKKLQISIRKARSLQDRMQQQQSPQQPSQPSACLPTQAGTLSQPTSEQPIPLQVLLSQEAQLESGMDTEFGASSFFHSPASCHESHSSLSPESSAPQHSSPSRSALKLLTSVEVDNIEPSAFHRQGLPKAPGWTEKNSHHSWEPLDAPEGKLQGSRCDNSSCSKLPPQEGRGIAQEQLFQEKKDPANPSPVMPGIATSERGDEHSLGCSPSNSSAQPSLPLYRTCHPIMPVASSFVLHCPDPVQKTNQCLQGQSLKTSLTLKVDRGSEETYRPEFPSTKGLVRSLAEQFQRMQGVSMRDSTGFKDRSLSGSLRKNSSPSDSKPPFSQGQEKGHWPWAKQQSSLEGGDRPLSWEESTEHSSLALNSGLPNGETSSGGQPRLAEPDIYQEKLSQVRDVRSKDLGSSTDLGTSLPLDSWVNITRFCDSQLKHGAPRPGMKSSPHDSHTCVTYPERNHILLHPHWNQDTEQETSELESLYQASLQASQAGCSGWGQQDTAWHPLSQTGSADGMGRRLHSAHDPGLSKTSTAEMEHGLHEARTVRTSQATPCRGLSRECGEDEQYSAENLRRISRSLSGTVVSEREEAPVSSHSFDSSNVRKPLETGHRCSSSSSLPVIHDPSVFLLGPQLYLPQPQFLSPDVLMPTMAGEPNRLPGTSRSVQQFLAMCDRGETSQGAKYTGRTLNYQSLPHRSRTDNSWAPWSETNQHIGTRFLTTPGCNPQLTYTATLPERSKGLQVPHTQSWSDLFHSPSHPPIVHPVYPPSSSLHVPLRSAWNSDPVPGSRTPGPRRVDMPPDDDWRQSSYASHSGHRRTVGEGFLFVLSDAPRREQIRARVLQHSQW
USP46, sequence (P62068 whole entry): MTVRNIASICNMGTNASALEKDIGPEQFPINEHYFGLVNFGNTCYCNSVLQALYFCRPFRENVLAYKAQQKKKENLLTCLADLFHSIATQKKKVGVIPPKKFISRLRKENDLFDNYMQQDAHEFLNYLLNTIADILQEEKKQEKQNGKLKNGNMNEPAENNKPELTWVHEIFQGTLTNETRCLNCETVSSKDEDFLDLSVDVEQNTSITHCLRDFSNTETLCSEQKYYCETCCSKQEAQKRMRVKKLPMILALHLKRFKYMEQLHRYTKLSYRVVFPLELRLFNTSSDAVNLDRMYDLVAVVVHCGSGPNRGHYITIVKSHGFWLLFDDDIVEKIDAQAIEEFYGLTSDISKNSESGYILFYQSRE
USP7, sequence (Q93009 whole entry, looked up): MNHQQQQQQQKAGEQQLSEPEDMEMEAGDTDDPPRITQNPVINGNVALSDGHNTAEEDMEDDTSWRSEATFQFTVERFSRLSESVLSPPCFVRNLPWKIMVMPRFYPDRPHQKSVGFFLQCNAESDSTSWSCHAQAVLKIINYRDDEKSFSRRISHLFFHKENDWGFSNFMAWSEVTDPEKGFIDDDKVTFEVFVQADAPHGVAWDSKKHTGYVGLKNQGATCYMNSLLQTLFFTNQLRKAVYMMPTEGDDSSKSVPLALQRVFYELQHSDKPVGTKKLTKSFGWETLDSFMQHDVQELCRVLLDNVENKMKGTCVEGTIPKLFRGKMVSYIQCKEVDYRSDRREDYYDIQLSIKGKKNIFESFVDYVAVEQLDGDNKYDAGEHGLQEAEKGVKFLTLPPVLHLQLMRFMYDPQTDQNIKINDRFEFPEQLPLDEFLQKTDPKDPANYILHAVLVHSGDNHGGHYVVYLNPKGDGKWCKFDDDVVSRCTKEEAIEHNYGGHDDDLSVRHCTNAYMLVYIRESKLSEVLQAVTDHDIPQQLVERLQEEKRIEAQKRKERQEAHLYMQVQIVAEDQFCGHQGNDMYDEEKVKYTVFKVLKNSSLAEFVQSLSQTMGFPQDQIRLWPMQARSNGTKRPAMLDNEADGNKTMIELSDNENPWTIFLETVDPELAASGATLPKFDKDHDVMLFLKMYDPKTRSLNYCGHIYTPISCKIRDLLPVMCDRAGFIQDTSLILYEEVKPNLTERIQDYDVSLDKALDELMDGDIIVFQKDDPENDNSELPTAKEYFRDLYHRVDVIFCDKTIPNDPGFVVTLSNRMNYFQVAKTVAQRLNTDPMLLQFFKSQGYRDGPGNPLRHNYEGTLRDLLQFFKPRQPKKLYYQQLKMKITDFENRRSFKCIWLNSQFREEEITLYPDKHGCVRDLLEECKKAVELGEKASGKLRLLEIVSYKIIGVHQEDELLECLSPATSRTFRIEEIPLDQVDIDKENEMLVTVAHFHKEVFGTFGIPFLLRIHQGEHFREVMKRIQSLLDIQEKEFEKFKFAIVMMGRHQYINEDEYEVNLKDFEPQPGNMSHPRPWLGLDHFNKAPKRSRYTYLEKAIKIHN

O=C(CCl)N1CCN(C(=O)N2CCCCC2)CC1
active: USP5 -1.13 | USP7 -1.12
inactive: USP42 0.232 | USP46 -0.637 | USP47 -0.616 | USP48 -0.949 | USP54 0.892 | USP8 -0.843

Reference: the supplement of paper PMC11732987, “Enantioselective OTUD7B fragment discovery through chemoproteomics screening and high-throughput optimisation” (Communications Chemistry, 2025)
